Measurements as given in PubChem BioAssay (EPA / NIEHS).
Records with an inconclusive call do not appear. Calls of active or inactive are those of the source. How the source made its calls: active means hit-call score of the fitted dose curve at least 0.9, where 1 is the maximum; inconclusive means response in the unintended direction; inactive means score below 0.9.

What follows are molecules tested against human Matrix Metalloproteinase-1 (MMP1), MMP1 (gene 4312) (UniProt P03956) (assay: NVS_ENZ_hMMP1: NovaScreen (NVS) Enzymatic Assay for human Matrix Metalloproteinase-1 (MMP1) (AID 2283181)).
Sequence of human Matrix Metalloproteinase-1 (MMP1), MMP1 (gene 4312) (P03956 whole entry, looked up): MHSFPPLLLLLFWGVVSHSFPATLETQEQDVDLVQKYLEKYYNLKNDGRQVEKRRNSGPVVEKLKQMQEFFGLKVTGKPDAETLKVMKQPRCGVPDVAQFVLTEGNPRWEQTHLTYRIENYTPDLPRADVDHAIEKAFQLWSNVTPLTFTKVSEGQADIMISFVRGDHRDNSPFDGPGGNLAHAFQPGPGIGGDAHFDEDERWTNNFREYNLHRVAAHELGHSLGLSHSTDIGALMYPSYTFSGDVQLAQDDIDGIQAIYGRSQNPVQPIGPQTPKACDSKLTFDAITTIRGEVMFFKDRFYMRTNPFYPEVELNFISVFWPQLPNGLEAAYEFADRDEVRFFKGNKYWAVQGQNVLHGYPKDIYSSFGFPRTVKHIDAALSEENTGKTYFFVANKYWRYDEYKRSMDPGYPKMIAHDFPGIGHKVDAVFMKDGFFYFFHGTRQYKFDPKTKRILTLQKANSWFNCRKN
Procedure: NVS_ENZ_hMMP1 is a biochemical, single-readout assay that uses extracted gene-proteins in a cell-free assay. Measurements were taken 1 hour after chemical dosing in a 96-well plate.NVS_ENZ_hMMP1 is one of one assay component(s) measured or calculated from the NVS_ENZ_hMMP1 assay. It is designed to make measurements of enzyme activity, a form of enzyme reporter, as detected with fluorescence intensity signals by Fluorescence technology.Data from the assay component NVS_ENZ_hMMP1 was analyzed into 1 assay endpoint. This assay endpoint, NVS_ENZ_hMMP1, was analyzed in the positive analysis fitting direction relative to DMSO as the negative control and baseline of activity. Using a type of enzyme reporter, loss-of-signal activity can be used to understand changes in the enzymatic activity as they relate to the gene MMP1. Furthermore, this assay endpoint can be referred to as a primary readout, because this assay has produced multiple assay endpoints where this one serves a enzymatic activity function. To generalize the intended target to other relatable targets, this assay endpoint is annotated to the protease intended target family, where the subfamily is matrix metalloproteinase.
Binding assays used specific radioligands (tritiated, iodinated) with non-radioactive competitive displacement ligands in agonist or antagonist protocols (as indicated) and various reference compounds and inhibitors to titrate specific binding to receptors and transporters. Most enzyme assays (CYPs, kinases, phosphatases, proteases, HDACs) used recombinant protein and specific substrates (fluorescence mostly, some colorimetric and radioactive) and inhibitors, followed by a biochemical separation of substrate and product. All assays for the biochemical HTS were initially run in duplicate at a single concentration (10 uM for CYP450 assays and 25 uM for all others). Assay-chemical combinations meeting a pre-defined threshold (e.g., 30% inhibition and other criteria defined below) were then run in singleton concentration-response format with maximum concentration of 20 uM for CYPs and 50 uM for all others. Each assay was run with positive and negative controls, and concurrent controls on every plate. The follow-up (secondary) screen tested active chemical-pairs in concentration series, as well as a few additional assays not tested in the primary screen, some selected negative inactives, and several cases re-run in the concentration series for confirmatory purposes.

| Structure (SMILES) | outcome | AC50 |
| --- | --- | --- |
| O=C(O)C(F)(F)C(F)(F)C(F)(F)C(F)(F)C(F)(F)C(F)(F)C(F)(F)C(F)(F)C(F)(F)F | inactive |  |
| CC(C)(c1ccccc1)c1ccc(O)cc1 |  | 10.5 µM (active) |
| Oc1ccc(C(c2ccc(O)cc2)(C(F)(F)F)C(F)(F)F)cc1 |  | 5.26 µM (active) |
| O=NN(c1ccccc1)c1ccccc1 | inactive |  |
| CCCCCCCCCC[N+](C)(C)CCCCCCCCCC | inactive |  |

These molecules were tested against human Matrix Metalloproteinase-9 (MMP9), MMP9 (gene 4318) (UniProt P14780) (assay: NVS_ENZ_hMMP9: NovaScreen (NVS) Enzymatic Assay for human Matrix Metalloproteinase-9 (MMP9) (AID 2283190);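 further: cell-free recombinant MMP9 protease activity read by fluorescent substrate signal; active means inhibition seen as loss of fluorescence signal versus DMSO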).
Sequence of human Matrix Metalloproteinase-9 (MMP9), MMP9 (gene 4318) (P14780 whole entry, looked up): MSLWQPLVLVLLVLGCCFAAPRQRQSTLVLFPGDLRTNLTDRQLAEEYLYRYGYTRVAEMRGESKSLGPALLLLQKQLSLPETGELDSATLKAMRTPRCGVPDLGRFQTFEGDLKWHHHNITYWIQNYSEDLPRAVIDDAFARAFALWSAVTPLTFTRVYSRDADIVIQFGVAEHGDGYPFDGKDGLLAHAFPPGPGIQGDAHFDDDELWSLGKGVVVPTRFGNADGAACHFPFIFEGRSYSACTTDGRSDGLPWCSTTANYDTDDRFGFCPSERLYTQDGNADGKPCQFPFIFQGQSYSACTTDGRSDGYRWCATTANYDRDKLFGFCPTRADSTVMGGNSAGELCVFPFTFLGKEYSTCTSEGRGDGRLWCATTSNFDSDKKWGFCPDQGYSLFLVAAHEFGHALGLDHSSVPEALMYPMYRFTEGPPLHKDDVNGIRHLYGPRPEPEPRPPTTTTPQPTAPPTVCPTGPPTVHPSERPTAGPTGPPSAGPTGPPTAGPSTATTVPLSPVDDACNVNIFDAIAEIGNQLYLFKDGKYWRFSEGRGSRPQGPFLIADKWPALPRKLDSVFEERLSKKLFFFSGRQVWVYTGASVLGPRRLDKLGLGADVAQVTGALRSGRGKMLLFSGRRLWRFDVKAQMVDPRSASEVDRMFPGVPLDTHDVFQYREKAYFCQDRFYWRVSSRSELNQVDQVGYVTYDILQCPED
Method in brief: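 Cell-free fluorescence-intensity enzyme activity assay using extracted protein, read 1 h after dosing. Loss of signal versus DMSO baseline indicates inhibition; primary screen in duplicate at 25 uM, actives followed up in concentration series.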

| Structure (SMILES) | AC50 | outcome |
| --- | --- | --- |
| Sc1ccccc1 | 4.12 µM (active) |  |
| CCCCCCCCCc1ccc(O)cc1 |  | inactive |
| CO/C=C(/C(=O)OC)c1ccccc1COc1cccc(C(F)(F)F)n1 |  | inactive |

The molecules below were run against human Phosphodiesterase 5 (PDE5), PDE5A (gene 8654) (UniProt O76074) (assay: NVS_ENZ_hPDE5: NovaScreen (NVS) Enzymatic Assay for human Phosphodiesterase 5 (PDE5) (AID 2283194)).
Method in brief: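 Screening began in duplicate at 25 uM, with actives taken into concentration-response. Enzyme activity of recombinant PDE5 toward its substrate was measured at 1 h by fluorescence mobility-shift detection, relative to DMSO controls.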

| Structure (SMILES) | outcome | AC50 |
| --- | --- | --- |
| ClC(Cl)=C(c1ccc(Cl)cc1)c1ccc(Cl)cc1 | inactive |  |
| CCC(C)(c1ccc(O)cc1)c1ccc(O)cc1 | inactive |  |
| C[C@]12CCC(=O)C=C1CC[C@@H]1[C@@H]2CC[C@]2(C)C(=O)CC[C@@H]12 |  | 12.3 µM (active) |
| Oc1c(Cl)c(Cl)c(Cl)c(Cl)c1Cl | inactive |  |
| N#Cc1ccc(N(CC(N)=O)CC(F)(F)F)cc1C(F)(F)F | inactive |  |
